In PubChem BioAssay (EPA / NIEHS):
Inconclusive results are not listed. The source made the active and inactive calls. How the source made its calls: active means hit-call score of the fitted dose curve at least 0.9, where 1 is the maximum; inconclusive means response in the unintended direction; inactive means score below 0.9.

Test: Tanguay_ZF_120hpf_TRUN_legacy: (Legacy) Oregon State University Tanguay Lab 120 Hour Post-fertilization zebrafish Assay for Truncated Body (AID 2283655)
How it was run: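 Whole-embryo zebrafish screen: dechorionated 5D embryos, static exposure 6–120 hpf, 28C, sealed foil-covered plates, 0.64% DMSO. Binary truncation call; gain of signal versus DMSO baseline.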
In the case of `COC(=O)CCC(=O)OC`, the outcome is reported as “inactive”. With `CCCCCCCCCC[N+](C)(C)[O-]` the outcome was “inactive”. For `CCCC[C@H]1CN(CC2CCOCC2)C(=O)OC12CCN(C1(C)CCN(C(=O)c3c(C)ncnc3C)CC1)CC2`, the outcome was “inactive”. With `CCCCC(CC)CO` (stereo not given) the outcome was “inactive”. In the case of `COc1ccc(OC(F)(F)F)cc1CN[C@H]1CCCN[C@H]1c1ccccc1`, the outcome is reported as “inactive”. For `O=C(NS(=O)(=O)/C=C/c1cccs1)c1ccc(F)cc1Br`, the outcome was “inactive”. For `CCCCCCCC(=O)OC`, the outcome was “inactive”. With `O=C(O)c1[nH]n(-c2ccc(S(=O)(=O)O)cc2)c(=O)c1N=Nc1ccc(S(=O)(=O)O)cc1` the outcome was “inactive”. For `CCC(C)N(C)C(=O)c1cc2ccccc2c(-c2ccccc2Cl)n1` (stereo not given), the outcome was “inactive”. With `Cc1cc(SC2=C(O)C[C@@](CCc3ccc(N)cc3)(C(C)C)OC2=O)c(C(C)(C)C)cc1CO` the outcome was “inactive”. For `C#CC(O)C(CC)CCCC` (stereo not given), the outcome was “inactive”. In the case of `O=C(Oc1ccccc1)c1cccc(C(=O)Oc2ccccc2)c1`, the outcome is reported as “inactive”. With `C/C=C/c1ccc(OC)cc1` the outcome was “inactive”. In the case of `CN(C)C(=O)NC1(c2ccccc2)CCN(CCC[C@]2(c3ccc(Cl)c(Cl)c3)CCCN(C(=O)c3ccccc3)C2)CC1`, the outcome is reported as “inactive”. For `Cc1occc(=O)c1O`, the outcome was “inactive”.
